According to the supplement of paper PMC11732987, “Enantioselective OTUD7B fragment discovery through chemoproteomics screening and high-throughput optimisation” (Communications Chemistry, 2025):

Experiments:
Test in all cases: log2 ratio of Biotin-Ahx-Ub-VS probe labelling (fragment/DMSO); higher = less target engagement (more negative = stronger competition), active = hit call of the paper (q ≤ 0.05, log2 ratio ≤ -1)
Settings in all cases: compound concentration: 200 uM; treatment time: 3 h
USP34 = USP34 (UniProt Q70CQ2)
Outline: (§1)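 Labelled DUBs from HEK293T lysate were NeutrAvidin-enriched, digested with LysC and trypsin, and run by diaPASEF LC-MS/MS. Before that, each 495 µg sample in Tris/CHAPS/IGEPAL buffer with protease inhibitors was treated in triplicate with fragment at 200 µM or vehicle for 3 h, then with Biotin-Ahx-Ub-VS at 0.5 µM final for 1 h. Values are average log2 ratios of fragment over vehicle by unpaired t-test, based on global-median-normalised Spectronaut label-free quantities from proteins with ≥2 unique peptides.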

USP36 = target: T1, USP36 (UniProt Q9P275)
T1 sequence (whole entry): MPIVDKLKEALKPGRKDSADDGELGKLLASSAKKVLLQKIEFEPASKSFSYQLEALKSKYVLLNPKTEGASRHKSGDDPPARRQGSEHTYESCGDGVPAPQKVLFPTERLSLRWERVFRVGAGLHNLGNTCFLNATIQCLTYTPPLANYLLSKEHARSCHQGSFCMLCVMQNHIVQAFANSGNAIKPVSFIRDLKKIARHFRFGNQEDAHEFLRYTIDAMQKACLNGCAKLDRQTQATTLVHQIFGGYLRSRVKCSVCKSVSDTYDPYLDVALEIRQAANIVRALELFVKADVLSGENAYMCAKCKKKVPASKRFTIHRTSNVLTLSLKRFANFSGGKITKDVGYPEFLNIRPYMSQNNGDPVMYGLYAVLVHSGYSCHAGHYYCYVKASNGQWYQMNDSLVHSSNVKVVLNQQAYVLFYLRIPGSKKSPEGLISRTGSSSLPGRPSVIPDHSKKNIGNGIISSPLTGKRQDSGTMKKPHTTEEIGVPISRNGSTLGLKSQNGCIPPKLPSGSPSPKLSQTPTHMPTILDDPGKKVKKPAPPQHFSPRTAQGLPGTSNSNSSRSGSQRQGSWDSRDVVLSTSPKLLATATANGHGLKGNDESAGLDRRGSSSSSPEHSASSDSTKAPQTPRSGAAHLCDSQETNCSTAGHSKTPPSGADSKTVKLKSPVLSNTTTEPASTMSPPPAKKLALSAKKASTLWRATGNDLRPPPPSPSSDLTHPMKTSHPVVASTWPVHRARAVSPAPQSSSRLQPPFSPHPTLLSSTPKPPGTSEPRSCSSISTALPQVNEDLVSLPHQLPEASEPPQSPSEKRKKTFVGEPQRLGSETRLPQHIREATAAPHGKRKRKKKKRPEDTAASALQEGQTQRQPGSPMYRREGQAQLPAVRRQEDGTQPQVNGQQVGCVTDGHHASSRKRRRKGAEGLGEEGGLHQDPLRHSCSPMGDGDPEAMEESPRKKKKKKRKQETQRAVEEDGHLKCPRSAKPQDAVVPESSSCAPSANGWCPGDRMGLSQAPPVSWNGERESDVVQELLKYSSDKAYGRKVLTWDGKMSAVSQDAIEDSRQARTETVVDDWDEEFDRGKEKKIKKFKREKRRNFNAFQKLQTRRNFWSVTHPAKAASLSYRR
Outline: as §1

USP38 = target: T2, USP38 (UniProt Q8NB14)
T2 sequence (whole entry): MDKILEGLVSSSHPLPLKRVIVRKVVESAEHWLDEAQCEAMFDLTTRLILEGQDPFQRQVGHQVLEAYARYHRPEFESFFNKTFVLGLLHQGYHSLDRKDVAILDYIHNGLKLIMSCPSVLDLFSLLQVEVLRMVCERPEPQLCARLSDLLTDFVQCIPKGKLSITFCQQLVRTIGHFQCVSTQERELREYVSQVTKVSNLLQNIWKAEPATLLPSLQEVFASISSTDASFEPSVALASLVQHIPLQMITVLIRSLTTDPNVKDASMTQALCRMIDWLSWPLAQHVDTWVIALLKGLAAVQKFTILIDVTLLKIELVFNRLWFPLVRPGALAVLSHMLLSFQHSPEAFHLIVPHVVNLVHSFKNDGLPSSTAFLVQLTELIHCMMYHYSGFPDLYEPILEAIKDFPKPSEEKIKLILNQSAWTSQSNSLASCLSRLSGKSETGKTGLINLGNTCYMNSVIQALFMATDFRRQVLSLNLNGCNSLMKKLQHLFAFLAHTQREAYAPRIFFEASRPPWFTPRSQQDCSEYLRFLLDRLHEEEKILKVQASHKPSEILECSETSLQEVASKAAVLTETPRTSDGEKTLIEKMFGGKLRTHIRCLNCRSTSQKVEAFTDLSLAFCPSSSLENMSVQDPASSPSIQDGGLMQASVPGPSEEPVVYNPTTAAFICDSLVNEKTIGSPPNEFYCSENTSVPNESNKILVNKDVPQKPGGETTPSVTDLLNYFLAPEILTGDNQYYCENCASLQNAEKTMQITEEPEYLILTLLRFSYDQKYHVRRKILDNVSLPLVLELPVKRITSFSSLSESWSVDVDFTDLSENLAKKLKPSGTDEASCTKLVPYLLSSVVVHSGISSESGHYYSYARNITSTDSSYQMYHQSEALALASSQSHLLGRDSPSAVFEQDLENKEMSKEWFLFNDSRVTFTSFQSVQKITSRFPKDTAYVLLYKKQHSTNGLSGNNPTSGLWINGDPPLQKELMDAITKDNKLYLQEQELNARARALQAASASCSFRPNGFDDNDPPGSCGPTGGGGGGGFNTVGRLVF
Outline: as §1

USP39 = target: T3, USP39 (UniProt Q53GS9)
T3 sequence (whole entry): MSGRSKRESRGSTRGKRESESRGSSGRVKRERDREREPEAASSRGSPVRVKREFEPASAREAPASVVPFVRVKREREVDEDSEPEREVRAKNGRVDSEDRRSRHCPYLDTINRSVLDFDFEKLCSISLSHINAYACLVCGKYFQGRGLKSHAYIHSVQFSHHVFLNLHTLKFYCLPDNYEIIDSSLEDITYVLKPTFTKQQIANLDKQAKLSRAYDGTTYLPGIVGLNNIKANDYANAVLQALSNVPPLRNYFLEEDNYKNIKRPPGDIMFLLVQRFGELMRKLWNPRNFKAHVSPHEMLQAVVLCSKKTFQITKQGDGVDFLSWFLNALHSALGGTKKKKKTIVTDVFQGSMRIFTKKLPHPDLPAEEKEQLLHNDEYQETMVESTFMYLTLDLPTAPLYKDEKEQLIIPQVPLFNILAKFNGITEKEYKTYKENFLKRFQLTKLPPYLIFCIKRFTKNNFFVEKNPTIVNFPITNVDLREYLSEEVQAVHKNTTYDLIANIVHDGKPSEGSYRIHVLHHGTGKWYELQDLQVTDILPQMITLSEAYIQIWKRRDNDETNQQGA
Outline: as §1

USP4 = target: T4, USP4 (UniProt Q13107)
T4 sequence (whole entry): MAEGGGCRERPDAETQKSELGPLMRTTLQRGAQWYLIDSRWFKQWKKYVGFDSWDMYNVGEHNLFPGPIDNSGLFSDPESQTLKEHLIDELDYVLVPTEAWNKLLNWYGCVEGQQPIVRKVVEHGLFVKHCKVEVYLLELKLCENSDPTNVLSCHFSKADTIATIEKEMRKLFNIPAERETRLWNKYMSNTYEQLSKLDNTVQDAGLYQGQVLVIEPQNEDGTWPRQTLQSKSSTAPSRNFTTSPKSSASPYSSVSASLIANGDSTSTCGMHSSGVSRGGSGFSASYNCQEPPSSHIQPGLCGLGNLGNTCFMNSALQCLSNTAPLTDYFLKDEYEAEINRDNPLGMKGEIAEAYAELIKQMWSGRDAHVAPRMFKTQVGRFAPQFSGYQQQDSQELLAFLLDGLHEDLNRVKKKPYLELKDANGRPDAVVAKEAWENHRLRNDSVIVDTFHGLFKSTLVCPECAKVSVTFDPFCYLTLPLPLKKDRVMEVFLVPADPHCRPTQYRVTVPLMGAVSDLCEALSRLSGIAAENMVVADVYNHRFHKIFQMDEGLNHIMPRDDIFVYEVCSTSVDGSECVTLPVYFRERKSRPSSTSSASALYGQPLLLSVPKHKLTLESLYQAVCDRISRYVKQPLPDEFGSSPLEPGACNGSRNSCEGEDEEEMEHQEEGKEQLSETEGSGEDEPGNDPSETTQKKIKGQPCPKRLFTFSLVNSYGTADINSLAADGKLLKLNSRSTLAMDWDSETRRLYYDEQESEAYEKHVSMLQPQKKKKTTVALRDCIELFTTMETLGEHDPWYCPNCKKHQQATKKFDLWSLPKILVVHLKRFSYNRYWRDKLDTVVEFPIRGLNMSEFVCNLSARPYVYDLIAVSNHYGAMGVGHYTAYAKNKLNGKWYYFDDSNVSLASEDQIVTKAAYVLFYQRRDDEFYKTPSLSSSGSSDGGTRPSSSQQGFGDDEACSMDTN
Outline: as §1

Measured: log2 ratio of Biotin-Ahx-Ub-VS probe labelling

Chain of USP34 (Q70CQ2 whole entry, the tested form may be a part): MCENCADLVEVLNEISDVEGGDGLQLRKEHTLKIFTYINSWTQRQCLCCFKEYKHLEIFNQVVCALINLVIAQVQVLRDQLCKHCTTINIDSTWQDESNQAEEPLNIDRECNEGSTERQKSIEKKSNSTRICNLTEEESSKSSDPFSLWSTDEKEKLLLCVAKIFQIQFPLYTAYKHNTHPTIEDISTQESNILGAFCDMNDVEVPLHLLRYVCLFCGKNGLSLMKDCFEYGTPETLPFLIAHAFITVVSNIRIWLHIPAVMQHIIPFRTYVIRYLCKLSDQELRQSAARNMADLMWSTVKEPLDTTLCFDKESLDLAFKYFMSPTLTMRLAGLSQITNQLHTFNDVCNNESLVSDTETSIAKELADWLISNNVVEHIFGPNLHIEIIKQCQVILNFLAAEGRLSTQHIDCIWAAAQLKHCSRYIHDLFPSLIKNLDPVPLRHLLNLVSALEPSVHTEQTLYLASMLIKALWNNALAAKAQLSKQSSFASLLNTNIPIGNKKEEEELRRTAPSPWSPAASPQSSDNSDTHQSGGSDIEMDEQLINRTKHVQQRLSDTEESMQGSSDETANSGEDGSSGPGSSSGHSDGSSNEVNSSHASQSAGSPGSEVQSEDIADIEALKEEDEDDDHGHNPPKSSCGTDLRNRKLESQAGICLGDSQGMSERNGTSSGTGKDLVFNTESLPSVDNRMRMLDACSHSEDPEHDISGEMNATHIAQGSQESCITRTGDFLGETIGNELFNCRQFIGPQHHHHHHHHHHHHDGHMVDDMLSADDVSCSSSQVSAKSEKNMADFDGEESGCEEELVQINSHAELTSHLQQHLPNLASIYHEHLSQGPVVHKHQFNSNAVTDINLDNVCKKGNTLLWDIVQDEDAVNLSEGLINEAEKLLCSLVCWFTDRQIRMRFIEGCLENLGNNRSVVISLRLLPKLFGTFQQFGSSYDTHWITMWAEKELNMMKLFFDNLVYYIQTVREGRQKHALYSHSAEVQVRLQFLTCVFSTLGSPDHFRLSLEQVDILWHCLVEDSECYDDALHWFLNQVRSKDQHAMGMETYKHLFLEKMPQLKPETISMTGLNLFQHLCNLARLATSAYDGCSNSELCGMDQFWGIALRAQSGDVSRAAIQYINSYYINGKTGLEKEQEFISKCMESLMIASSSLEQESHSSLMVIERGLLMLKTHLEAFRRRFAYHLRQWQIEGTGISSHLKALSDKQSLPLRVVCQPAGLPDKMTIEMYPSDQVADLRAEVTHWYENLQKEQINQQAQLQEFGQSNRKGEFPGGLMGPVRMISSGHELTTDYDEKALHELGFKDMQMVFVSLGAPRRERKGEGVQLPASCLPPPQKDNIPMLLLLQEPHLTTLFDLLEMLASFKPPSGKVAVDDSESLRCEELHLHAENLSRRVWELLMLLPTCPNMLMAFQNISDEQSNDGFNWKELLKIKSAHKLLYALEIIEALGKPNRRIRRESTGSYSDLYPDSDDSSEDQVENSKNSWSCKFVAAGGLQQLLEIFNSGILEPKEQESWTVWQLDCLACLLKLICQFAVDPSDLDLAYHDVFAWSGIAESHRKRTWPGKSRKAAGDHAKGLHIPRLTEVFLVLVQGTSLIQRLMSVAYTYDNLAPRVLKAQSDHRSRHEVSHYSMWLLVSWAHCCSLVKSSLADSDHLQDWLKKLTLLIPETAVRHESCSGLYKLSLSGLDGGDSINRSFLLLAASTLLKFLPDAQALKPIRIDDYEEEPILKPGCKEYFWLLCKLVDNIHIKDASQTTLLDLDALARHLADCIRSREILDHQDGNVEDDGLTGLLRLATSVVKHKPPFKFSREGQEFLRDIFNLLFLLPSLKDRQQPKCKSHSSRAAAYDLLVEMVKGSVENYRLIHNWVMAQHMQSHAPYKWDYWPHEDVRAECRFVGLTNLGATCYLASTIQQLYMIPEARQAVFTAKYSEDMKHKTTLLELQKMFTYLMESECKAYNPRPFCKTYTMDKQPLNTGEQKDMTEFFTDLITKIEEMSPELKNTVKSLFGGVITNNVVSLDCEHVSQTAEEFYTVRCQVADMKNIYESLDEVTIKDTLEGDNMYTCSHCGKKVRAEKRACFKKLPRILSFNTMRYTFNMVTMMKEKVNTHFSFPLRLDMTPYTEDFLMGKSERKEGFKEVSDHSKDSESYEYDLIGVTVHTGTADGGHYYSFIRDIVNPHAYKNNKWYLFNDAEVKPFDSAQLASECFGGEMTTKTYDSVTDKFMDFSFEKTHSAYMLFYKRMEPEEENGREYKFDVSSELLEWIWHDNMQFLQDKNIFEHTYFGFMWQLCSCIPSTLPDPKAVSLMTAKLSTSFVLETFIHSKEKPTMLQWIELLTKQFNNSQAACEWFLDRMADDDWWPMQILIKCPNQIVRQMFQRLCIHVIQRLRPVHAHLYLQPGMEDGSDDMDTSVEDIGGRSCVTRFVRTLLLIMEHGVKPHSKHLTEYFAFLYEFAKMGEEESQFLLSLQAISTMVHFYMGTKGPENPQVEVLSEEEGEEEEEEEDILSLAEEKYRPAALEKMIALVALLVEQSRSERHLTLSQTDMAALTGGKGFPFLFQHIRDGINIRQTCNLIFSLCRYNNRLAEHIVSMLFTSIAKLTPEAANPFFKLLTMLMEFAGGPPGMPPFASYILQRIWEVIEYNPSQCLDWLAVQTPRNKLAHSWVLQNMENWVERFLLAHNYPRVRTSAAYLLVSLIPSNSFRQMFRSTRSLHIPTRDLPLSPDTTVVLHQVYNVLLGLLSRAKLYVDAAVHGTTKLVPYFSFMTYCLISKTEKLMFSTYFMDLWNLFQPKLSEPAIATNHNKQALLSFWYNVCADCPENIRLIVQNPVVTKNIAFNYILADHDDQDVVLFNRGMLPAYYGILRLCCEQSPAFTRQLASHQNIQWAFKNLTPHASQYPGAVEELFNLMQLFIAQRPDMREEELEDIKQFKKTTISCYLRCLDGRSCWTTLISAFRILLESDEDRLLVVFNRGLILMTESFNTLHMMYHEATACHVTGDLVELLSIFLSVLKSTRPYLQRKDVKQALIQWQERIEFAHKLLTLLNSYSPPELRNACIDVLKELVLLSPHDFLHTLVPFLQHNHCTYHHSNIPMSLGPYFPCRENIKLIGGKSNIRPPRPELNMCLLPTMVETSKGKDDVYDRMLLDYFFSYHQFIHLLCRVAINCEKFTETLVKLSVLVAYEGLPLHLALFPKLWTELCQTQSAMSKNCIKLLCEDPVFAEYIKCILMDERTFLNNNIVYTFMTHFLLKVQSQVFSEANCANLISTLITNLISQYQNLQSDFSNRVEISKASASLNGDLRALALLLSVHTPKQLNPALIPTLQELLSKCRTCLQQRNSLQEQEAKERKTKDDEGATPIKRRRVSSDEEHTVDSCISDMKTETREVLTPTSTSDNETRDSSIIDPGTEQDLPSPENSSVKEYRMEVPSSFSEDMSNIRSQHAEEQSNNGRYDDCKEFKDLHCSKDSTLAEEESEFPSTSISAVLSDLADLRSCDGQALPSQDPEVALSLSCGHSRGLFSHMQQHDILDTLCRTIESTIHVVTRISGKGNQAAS

Cc1cccc(C(CNC(=O)CCl)N2CCOCC2)c1.Cl (stereo not given)
inactive: USP34 -0.0673 | USP36 0.0549 | USP38 -0.0229 | USP39 -0.116 | USP4 -0.165
